Laboratory results: PubChem BioAssay (NCI)
Compounds without any hit were thinned out: in the full panel of roughly 83,000, 20% have a hit.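 Testing used 96-well plates and a 48-hour single-concentration exposure. Example: -40 means 40% of the starting cells died.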 Calls of active or inactive are those of the source. How the source made its calls: active means growth percent below 10; inactive means the rest.

Columns and labels:
Assay in all cases: NCI-60 one-dose screen, 48 h (100 = growth as untreated, 0 = no growth, -100 = all killed)
Conditions in all cases: 10 µM unless noted
NCI-H23 lung = tested on: NCI-H23 lung
NCI-H226 lung = tested on: NCI-H226 lung
NCI-H322M lung = tested on: NCI-H322M lung
HOP-62 NSCLC = tested on: HOP-62 NSCLC
NCI-H460 lung = tested on: NCI-H460 lung
HOP-92 NSCLC = tested on: HOP-92 NSCLC
NCI-H522 lung = tested on: NCI-H522 lung
A549/ATCC NSCLC = tested on: A549/ATCC NSCLC
786-0 renal = tested on: 786-0 renal
COLO 205 colon = tested on: COLO 205 colon
DU-145 prostate = tested on: DU-145 prostate
K-562 leukemia = tested on: K-562 leukemia
MALME-3M melanoma = tested on: MALME-3M melanoma
MDA-MB-231 breast = tested on: MDA-MB-231 breast
RXF 393 renal = tested on: RXF 393 renal
SF-268 CNS = tested on: SF-268 CNS
SF-295 CNS = tested on: SF-295 CNS
SF-539 CNS = tested on: SF-539 CNS
UACC-257 melanoma = tested on: UACC-257 melanoma
M14 melanoma = tested on: M14 melanoma

Measured: growth

O=C(Nc1cccc(-n2ccc3c(NC(=O)c4ccccc4)nccc32)c1)c1cccc(C(F)(F)F)c1
active: NCI-H460 lung 3.05% | NCI-H522 lung -45.2% | A549/ATCC NSCLC 7.84% | 786-0 renal -14.6% | COLO 205 colon -44.5% | DU-145 prostate -10.9% | MDA-MB-231 breast 3.85% | RXF 393 renal -49.4% | SF-295 CNS -8.39% | SF-539 CNS 4.4% | M14 melanoma 7.48%
inactive: NCI-H23 lung 20.8% | NCI-H226 lung 35.6% | NCI-H322M lung 34.2% | HOP-62 NSCLC 36.4% | HOP-92 NSCLC 40.3% | K-562 leukemia 12.1% | MALME-3M melanoma 48.3% | SF-268 CNS 14.8% | UACC-257 melanoma 42.4%

O=C(CSc1nnc(-c2ccccc2)o1)Nc1ccc(C(=O)/C=C/c2ccccc2)cc1
inactive: NCI-H23 lung 77.6% | NCI-H226 lung 85.4% | NCI-H322M lung 71.1% | HOP-62 NSCLC 72.4% | NCI-H460 lung 48.4% | HOP-92 NSCLC 60.6% | NCI-H522 lung 65.2% | A549/ATCC NSCLC 60.3% | 786-0 renal 84.8% | COLO 205 colon 79.2% | DU-145 prostate 62.7% | MALME-3M melanoma 69.8% | MDA-MB-231 breast 83.9% | RXF 393 renal 93.1% | SF-268 CNS 65.8% | SF-295 CNS 77.3% | SF-539 CNS 84.7% | UACC-257 melanoma 113% | M14 melanoma 66.4%
active: K-562 leukemia 8.02%

COC(=O)c1ccc(NC(N)=NCC(C)(C)COc2ccc(C(F)(F)F)cc2)nc1
inactive: NCI-H23 lung 33.6% | NCI-H226 lung 50.7% | NCI-H322M lung 65.9% | HOP-62 NSCLC 76.6% | NCI-H460 lung 38.8% | HOP-92 NSCLC 47.1% | NCI-H522 lung 37.2% | A549/ATCC NSCLC 56.1% | 786-0 renal 70.9% | DU-145 prostate 68.8% | MALME-3M melanoma 82.4% | MDA-MB-231 breast 48.8% | RXF 393 renal 70.7% | SF-268 CNS 66.8% | SF-295 CNS 57.1% | SF-539 CNS 82.6% | UACC-257 melanoma 62.4% | M14 melanoma 55.6%
active: COLO 205 colon -76.7% | K-562 leukemia -31.8%

CC(=S)Nc1ccccc1
inactive: NCI-H23 lung 95.7% | NCI-H226 lung 89.3% | NCI-H322M lung 104% | HOP-62 NSCLC 82.2% | NCI-H460 lung 97.3% | HOP-92 NSCLC 90.7% | NCI-H522 lung 88.2% | A549/ATCC NSCLC 79.6% | 786-0 renal 104% | COLO 205 colon 99.8% | DU-145 prostate 103% | K-562 leukemia 101% | MALME-3M melanoma 89% | MDA-MB-231 breast 95.5% | RXF 393 renal 107% | SF-268 CNS 107% | SF-295 CNS 105% | SF-539 CNS 102% | UACC-257 melanoma 82.7% | M14 melanoma 96.6%

C[C@H]1C=C(C[C@@H](O)CCCCCCCCCC[C@@H](O)[C@H]2CCC(=O)O2)C(=O)O1
inactive: NCI-H23 lung 95.5% | NCI-H226 lung 96.5% | NCI-H322M lung 94.2% | HOP-62 NSCLC 109% | NCI-H460 lung 113% | HOP-92 NSCLC 68% | NCI-H522 lung 73.3% | A549/ATCC NSCLC 110% | 786-0 renal 96.8% | COLO 205 colon 92.5% | DU-145 prostate 112% | K-562 leukemia 83.5% | MALME-3M melanoma 122% | MDA-MB-231 breast 102% | RXF 393 renal 100% | SF-268 CNS 115% | SF-295 CNS 109% | SF-539 CNS 92.5% | UACC-257 melanoma 102% | M14 melanoma 101%

Cc1cccc(NCS(=O)(=O)O)c1
inactive: NCI-H23 lung 99.5% | NCI-H226 lung 97.1% | NCI-H322M lung 106% | HOP-62 NSCLC 92.4% | NCI-H460 lung 105% | HOP-92 NSCLC 99.4% | NCI-H522 lung 90.9% | A549/ATCC NSCLC 75% | 786-0 renal 103% | COLO 205 colon 103% | DU-145 prostate 112% | K-562 leukemia 107% | MALME-3M melanoma 102% | MDA-MB-231 breast 111% | RXF 393 renal 109% | SF-268 CNS 109% | SF-295 CNS 106% | SF-539 CNS 95.7% | UACC-257 melanoma 83.2% | M14 melanoma 106%

O=C(Nc1ccc(-n2cc(-c3ccncc3)c(-c3ccc(O)c(Cl)c3)n2)cc1)c1cc(Cl)cc(Cl)c1
active: 786-0 renal -42.1% | MDA-MB-231 breast -54.1% | RXF 393 renal -80.2% | SF-295 CNS -11.1% | M14 melanoma -40.4%
inactive: NCI-H23 lung 59.2% | NCI-H226 lung 89.1% | NCI-H322M lung 50.1% | HOP-62 NSCLC 45.5% | NCI-H460 lung 22.3% | HOP-92 NSCLC 42% | NCI-H522 lung 22% | A549/ATCC NSCLC 35.9% | COLO 205 colon 91.1% | DU-145 prostate 38.9% | K-562 leukemia 11.5% | MALME-3M melanoma 34% | SF-268 CNS 49.4% | SF-539 CNS 12.8% | UACC-257 melanoma 66.9%

CCc1ccc(C2=C/C(=C/c3ccc(Cl)cc3)C(=O)N2CCc2ccc(S(N)(=O)=O)cc2)cc1
active: NCI-H460 lung 2.69% | NCI-H522 lung 5.98% | COLO 205 colon -35.4% | RXF 393 renal 7.12%
inactive: NCI-H23 lung 34.4% | NCI-H226 lung 29.2% | NCI-H322M lung 54.3% | HOP-62 NSCLC 34.1% | HOP-92 NSCLC 15.1% | A549/ATCC NSCLC 13.7% | 786-0 renal 40% | DU-145 prostate 43.8% | K-562 leukemia 11% | MALME-3M melanoma 41.5% | MDA-MB-231 breast 43.8% | SF-268 CNS 45.6% | SF-295 CNS 25.9% | SF-539 CNS 56.1% | UACC-257 melanoma 39.4% | M14 melanoma 30.6%
